Consider nine compounds from PubChem BioAssay (NCATS).

The nature of assay [1]: AP1 Signaling Pathway (AID 357; active = well fitted curve in either direction with a large enough effect, not every such curve was filed as active;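 also: ME-180 reporter cells stimulated with EGF at its EC50 level; % is scaled to controls: 0 for no effect and ±100 for the full control effect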). As to conditions: ME-180 AP-1-bla reporter, EGF-induced, beta-lactamase ratio, 5 h; at 17.2 µM (top of the series) unless noted. The procedure, abridged:
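Read-out was the 460nm/530nm emission ratio (excitation 405nm) after CCF4 loading for 2.5 hours at room temperature. Cells carried an AP-1-driven beta-lactamase reporter, were stimulated with EC50 EGF plus compound for 5 hours, and AC50 values came from titrations.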

Assay [2] has as its target Glucocorticoid receptor (Homo sapiens) (UniProt P04150). In words: GR-GFP Redistribution (AID 450;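 active = compounds whose dose series gives a full or clear partial fitted curve of increased nuclear translocation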; also: potency is read from the fitted curve at half-maximal effect).
Assay [3] addresses Tumor susceptibility gene 101 protein (Homo sapiens) (UniProt Q99816). In words: qHTS Assay for Iinhibitors of HIV-1 Budding by Blocking the Interaction of PTAP/TSG101: Hit Validation (AID 651600). Also: potency is read from the fitted curve at half-maximal effect; nearly all actives have a fitted effect of over 70% in size. The procedure, abridged: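 Fluorescence polarization binding assay: Tsg101 binding domain (10 uM final) pre-dispensed with compounds, then FITC-labeled PTAP-motif peptide (50 nM final) added; 20 min at r.t. in HEPES pH 7.5 buffer with NaCl, Tween 20, EDTA, TCEP.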
In general terms: qHTS replaces the single test concentration by a dilution series.

Assay [4] can be described thus: qHTS Assay for Identification of Small Molecule Agonists for Hypoxia Response Element Signaling Pathway (AID 914; active = well fitted activation curve with a large enough effect in the signal ratio, with a control signal flat, not every such curve was filed as active; the % refers to the signal ratio; also: potency is read from the fitted curve at half-maximal effect; as to activation: % of control where 0% means no effect). As to conditions: ME-180 HRE-bla reporter, beta-lactamase ratio, CoCl2, 17 h; activation: stronger effect = higher value. The procedure, abridged: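 HRE-bla ME-180 cells with beta-lactamase reporter under hypoxia response element, compounds with EC50 CoCl2 for 17 hours at 37 C. CCF4 substrate, 460nm/530nm emission ratio gave %Activity; AC50 from titration series.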

Assay [5] deals with Cytochrome P450 1A2 (Homo sapiens) (UniProt P05177). Kind of assay: p450-cyp1a2 (AID 410; calls by dose curve; also: potency is read from the fitted curve at half-maximal effect;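 as to activity change, negative = inhibition: -100% = full effect of reference inhibitor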). The procedure, abridged: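 O-Demethylation of luciferin 6' methyl ether by human CYP1A2 is monitored as luciferase luminescence. Substrate sits at Km (100uM); enzyme is 20nM. Values are scaled to 57 uM furafylline as maximal inhibition.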
Assay [6] can be described thus: NFAT Signaling Pathway (AID 444; active = well fitted curve in either direction with a large enough effect, not every such curve was filed as active;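 also: carbachol stimulus at about its EC50 of 1 µM final; % is scaled to controls: 0 for no effect and ±100 for the full control effect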). Conditions: Jurkat NFAT-bla M1, carbachol, beta-lactamase ratio, 5 h; at 17.2 µM (top of the series) unless noted. The procedure, abridged: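 Read-out: CCF4 FRET ratio (460 nm/530 nm) after 1 h RT dye loading, used for %activity and AC50 from titration series. Cells: Jurkat NFAT-β-lactamase/M1 line, treated with compound plus 1 uM carbachol for 5 h, 37 °C.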

Assay [7] in a line: Stat Signaling Pathway (AID 446; active = well fitted curve in either direction with a large enough effect, not every such curve was filed as active;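 also: ME-180 cervical cancer cells given 40 pM IL-6 alongside compound; SIE-controlled beta-lactamase reporter measured as 460/530 nm FRET emission ratio; % is scaled to controls: 0 for no effect and ±100 for the full control effect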). As to conditions: ME-180 (cervical carcinoma) SIE beta-lactamase reporter, IL-6 stimulated, 5 h; at 17.2 µM (top of the series) unless noted. The procedure, abridged:
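FRET read-out (405 nm excitation, 460/530 nm emission) of a beta-lactamase reporter under a STAT-inducible element in ME-180 cervical carcinoma cells. Cells with compound receive 40 pM IL-6 for 5 h. Values are normalised to AC90 stimulation and AC90 JAK-inhibitor controls.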

In assay [8] the target is Glucocorticoid receptor (Homo sapiens) (UniProt P04150). Kind of assay: GR-EFC Redistribution (AID 451; calls by dose curve; also: potency is read from the fitted curve at half-maximal effect). Conditions: CHO-K1 GR-EFC translocation, beta-gal luminescence, 2 h. The procedure, abridged:
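Translocation of GR-ED fusion to nuclear EA restores b-gal, read by luminescence after 1 h room-temperature detection. Engineered CHO-K1 biosensor cells, 1,000/well, exposed 2 h at 37 C to titrations up to 46 uM final.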

Assay [9] addresses 3',5'-cyclic-AMP phosphodiesterase 4B (Homo sapiens) (UniProt Q07343). Kind of assay: qHTS Assay for Inhibitors of PDE-IV (AID 607; active = well fitted activation curve with a large enough effect in the main read-out, with a control signal flat, not every such curve was filed as active; also: % of control where 0% means no effect). The procedure, abridged:
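Cell-based read-out of cAMP via a modified cyclic nucleotide-gated channel and membrane potential dye (535/590 nm) in HEK293 cells expressing PDE4 endogenously. Compounds tested up to 22.9 uM final; 100 uM RO 20-1724 reference.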

Assay [10] has as its target Cytochrome P450 3A4 (Homo sapiens) (UniProt P08684). Kind of assay: qHTS Assay for Activators of Cytochrome P450 3A4 (AID 885). Also: nearly all actives have a fitted effect of over 65% in size. The procedure, abridged: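 Luminescent readout of luciferin formed from 25 uM Luciferin-PPXE (KM level) by 20 nM CYP3A4 in 200 mM KPO4, with 60 min NADPH-driven reaction at room temperature after 10 min compound exposure. Ketoconazole (57 uM) defined 100% inhibition.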

A short description of assay [11]: qHTS Assay for Identification of Small Molecule Agonists for Thrombopoietin (TPO) Signaling Pathway (AID 917). Also: % is scaled to controls: 0 for no effect and ±100 for the full control effect. The procedure, abridged:
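First, Ba/F3 cells with human TPO receptor were held overnight without IL-3. Next, compounds and TPO (26 pM final) were added. After 24 hrs at 37 C, luciferase detection reagent was added and luminescence measured following 10 min at room temperature.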

The target in assay [12] is Pyruvate kinase (Leishmania mexicana) (UniProt Q27686). In words: qHTS Validation Assay for Inhibitors of Leishmania Mexicana Pyruvate Kinase (AID 945).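 Also: 0% = DMSO only neutral control wells.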 The procedure, abridged: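 Eight-point qHTS titrations in triplicate, data normalized to DMSO neutral control. Reaction: 0.2 nM LmPYK E451W mutant, 0.5 mM PEP, 0.1 mM ADP, 7 mM MgCl2, pH 7.2, one hour at room temperature; luminescent ATP detection.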

Assay [13] concerns the target Pyruvate kinase PKM (Homo sapiens) (UniProt P14618). Kind of assay: qHTS Assay for Inhibitors of Human Muscle Pyruvate Kinase (AID 958). The procedure, abridged:
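Enzyme was run at intermediate activity so both inhibitors and activators could be detected. ATP formed from ADP and PEP by 0.1 nM human PKM2 during a 1 h room-temperature incubation was quantified by coupled luciferase luminescence.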

Assay [14] concerns the target Alpha-galactosidase A (Homo sapiens) (UniProt P06280). Kind of assay: Counterscreen for Glucocerebrosidase Inhibitors: qHTS Assay for Human alpha-Galactosidase at pH 4.5 (AID 992). Also: 0% is about no effect. The procedure, abridged:
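Fluorogenic 1536-well qHTS at pH 4.5 (citrate, Tween-20): 2 nM enzyme, 80 uM 4-MU-alpha-galactoside, 20 min room temperature, NaOH/glycine stop. Titration 0.7 nM to 77 uM, data normalized to no-enzyme and full-activity controls, Hill-fitted AC50.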

Assay [15] deals with alpha-glucosidase (Oryza sativa, rice) (UniProt Q653V4). Kind of assay: Counterscreen for Glucocerebrosidase Inhibitors: qHTS Assay for Rice alpha-Glucosidase at pH 5.0 (AID 997).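 Also: 0% = full activity with enzyme and -100% = basal without enzyme.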 The procedure, abridged:
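Endpoint fluorogenic assay at pH 5.0: compounds (0.7 nM to 77 uM) titrated against 4 nM rice enzyme and 400 uM 4-MU-alpha-glucoside for 20 min at room temperature; NaOH/glycine stop, read ex 365/em 440 nm, Hill-fitted AC50.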
In general terms: Counterscreens check selectivity or assay interference.

For assay [16], the target named is Mitogen-activated protein kinase 10 (Mus musculus) (UniProt Q61831). In words: JNK3 AlphaScreen Assay (AID 530; active = well fitted curve in either direction with a large enough effect, not every such curve was filed as active). The procedure, abridged:
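qHTS titrations with 15 min compound pre-incubation before adding ATP (10 uM final). Read-out: AlphaScreen of Ser73-phosphorylated biotin-GST-cJun using HepG2 lysate JNK3 activated by IL-1β and TNFα.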
For orientation: Alpha assays give light when donor and acceptor beads are brought close together.

Assay [17] is described as follows: Confirmation and Secondary Assay for Modulators of Hemoglobin Beta Chain Splicing at IVS2 654 locus (AID 910).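 Also: HeLa cells stably carrying EGFP split by mutant beta-globin IVS2-654 intron; potency is read from the fitted curve at half-maximal effect; potency of activators that raise GFP signal by restoring correct splicing.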 The procedure, abridged:
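Readout: per-well total peak green fluorescence (488 nm ex, 500–520 nm em) from objects 5–250 µm, reflecting correct splicing of an EGFP-654 reporter. Compounds were applied for 2 days at 37 °C to overnight-plated HeLa EGFP-654 cells; controls were DMSO and 500 nM IVS2-654 PNA.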

Assay [18] can be described thus: Confirmation and Secondary Assay for Modulators of Hemoglobin Beta Chain Splicing at IVS2 705 locus (AID 930).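 Also: GFP fluorescence per well restored by corrected splicing of the IVS2-705 intron in EGFP; potency is read from the fitted curve at half-maximal effect.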 The procedure, abridged:
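HeLa cells stably carrying EGFP interrupted by mutant beta-globin intron 2 (IVS2-705) treated 2 days at 37C with compound; 500 nM antisense PNA as control. Correct splicing read as total peak GFP intensity per well by laser-scanning cytometry.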

The target in assay [19] is Muscarinic acetylcholine receptor M1 (Rattus norvegicus) (UniProt P08482). Kind of assay: qHTS Assay for Antagonists of Acetylcholine Muscarinic M1 Receptor: Kinetic Measurement of Intracellular Calcium Response (AID 943).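 Also: Fluo-4 calcium signal as peak divided by basal fluorescence over 4 min; nearly all actives have a fitted effect of over 75% in size.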 The procedure, abridged: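 Antagonism is measured as inhibition of the carbachol-evoked calcium rise in CHO cells transfected with rat M1. Cells are dye-loaded, exposed to compound for 10 min, then stimulated with 100 nM carbachol (EC80).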

Assay [20] concerns the target Pyruvate kinase PKM (Homo sapiens) (UniProt P14618). Kind of assay: qHTS Assay for Activators of Human Muscle Pyruvate Kinase (AID 954; active = well fitted curve in the direction sought with a large enough effect, not every such curve was filed as active;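 also: 0% = uninhibited enzyme and -100% = no enzyme or full thiadiazolimine inhibition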). The procedure, abridged:
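ATP production by PKM2 detected via luciferase luminescence after 1 h room-temperature reaction (0.1 nM enzyme, PEP at Km 0.5 mM, ADP 0.1 mM, pH 7.2 imidazole buffer). Inhibition scaled to no-enzyme control; activation referenced to 0.3 nM enzyme wells.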

Unmarked numbers belong to inactive results. Inconclusive results are not listed. Activity calls are given as the source filed them. Unless noted, calls follow the shape of the dose curve; as a rule, active = well fitted curve in the direction sought with a large enough effect; inconclusive = small, poorly fitted or top-dose-only effect, or another doubt; inactive = no such curve, though single readings can be large; an effect the other way counts as inactive or inconclusive.

Sequence of Cytochrome P450 1A2 (Homo sapiens) (P05177 whole entry, looked up): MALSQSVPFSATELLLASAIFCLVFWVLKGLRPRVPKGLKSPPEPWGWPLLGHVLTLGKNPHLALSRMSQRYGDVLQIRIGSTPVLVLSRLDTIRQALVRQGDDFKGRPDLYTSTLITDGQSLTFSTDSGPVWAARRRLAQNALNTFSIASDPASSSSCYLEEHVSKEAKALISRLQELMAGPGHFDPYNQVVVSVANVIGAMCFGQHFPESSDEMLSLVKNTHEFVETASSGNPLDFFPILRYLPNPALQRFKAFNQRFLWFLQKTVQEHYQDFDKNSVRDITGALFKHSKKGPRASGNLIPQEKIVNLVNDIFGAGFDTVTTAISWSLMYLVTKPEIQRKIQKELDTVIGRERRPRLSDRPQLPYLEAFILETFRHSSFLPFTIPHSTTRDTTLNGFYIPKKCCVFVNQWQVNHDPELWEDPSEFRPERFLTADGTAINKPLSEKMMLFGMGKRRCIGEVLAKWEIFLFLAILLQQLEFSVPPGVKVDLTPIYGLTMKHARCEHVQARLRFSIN
Sequence of Glucocorticoid receptor (Homo sapiens) (P04150 whole entry, looked up, the tested form may be a part): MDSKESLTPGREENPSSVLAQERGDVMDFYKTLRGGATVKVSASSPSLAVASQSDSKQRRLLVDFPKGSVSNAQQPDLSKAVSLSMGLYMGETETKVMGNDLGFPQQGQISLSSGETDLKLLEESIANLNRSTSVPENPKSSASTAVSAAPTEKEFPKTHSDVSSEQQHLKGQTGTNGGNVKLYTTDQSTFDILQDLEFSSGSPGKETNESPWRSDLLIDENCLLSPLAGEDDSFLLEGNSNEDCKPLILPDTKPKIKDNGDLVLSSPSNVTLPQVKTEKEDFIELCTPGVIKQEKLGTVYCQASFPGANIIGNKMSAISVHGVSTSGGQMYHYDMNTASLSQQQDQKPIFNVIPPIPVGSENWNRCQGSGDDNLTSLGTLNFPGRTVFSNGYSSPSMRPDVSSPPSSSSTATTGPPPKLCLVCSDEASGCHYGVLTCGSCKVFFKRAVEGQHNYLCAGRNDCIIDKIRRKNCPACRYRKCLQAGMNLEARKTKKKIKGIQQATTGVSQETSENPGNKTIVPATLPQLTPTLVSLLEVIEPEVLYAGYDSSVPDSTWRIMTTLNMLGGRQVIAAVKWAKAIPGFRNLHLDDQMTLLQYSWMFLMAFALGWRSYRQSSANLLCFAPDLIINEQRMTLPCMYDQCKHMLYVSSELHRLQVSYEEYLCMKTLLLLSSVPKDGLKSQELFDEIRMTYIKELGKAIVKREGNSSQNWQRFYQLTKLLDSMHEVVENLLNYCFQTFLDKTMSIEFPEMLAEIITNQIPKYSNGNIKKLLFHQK
Sequence of Alpha-galactosidase A (Homo sapiens) (P06280 whole entry, looked up): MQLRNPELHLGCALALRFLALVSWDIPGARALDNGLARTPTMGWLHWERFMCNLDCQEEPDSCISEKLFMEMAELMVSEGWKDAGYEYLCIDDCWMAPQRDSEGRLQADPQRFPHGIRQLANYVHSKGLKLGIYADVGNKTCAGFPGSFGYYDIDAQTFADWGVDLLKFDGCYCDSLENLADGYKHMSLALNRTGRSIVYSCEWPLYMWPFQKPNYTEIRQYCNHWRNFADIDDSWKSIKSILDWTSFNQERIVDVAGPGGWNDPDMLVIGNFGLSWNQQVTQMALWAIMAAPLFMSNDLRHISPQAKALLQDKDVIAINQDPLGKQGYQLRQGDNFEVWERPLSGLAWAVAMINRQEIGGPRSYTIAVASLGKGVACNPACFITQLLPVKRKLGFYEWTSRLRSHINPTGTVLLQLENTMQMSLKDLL
Sequence of 3',5'-cyclic-AMP phosphodiesterase 4B (Homo sapiens) (Q07343 whole entry, looked up): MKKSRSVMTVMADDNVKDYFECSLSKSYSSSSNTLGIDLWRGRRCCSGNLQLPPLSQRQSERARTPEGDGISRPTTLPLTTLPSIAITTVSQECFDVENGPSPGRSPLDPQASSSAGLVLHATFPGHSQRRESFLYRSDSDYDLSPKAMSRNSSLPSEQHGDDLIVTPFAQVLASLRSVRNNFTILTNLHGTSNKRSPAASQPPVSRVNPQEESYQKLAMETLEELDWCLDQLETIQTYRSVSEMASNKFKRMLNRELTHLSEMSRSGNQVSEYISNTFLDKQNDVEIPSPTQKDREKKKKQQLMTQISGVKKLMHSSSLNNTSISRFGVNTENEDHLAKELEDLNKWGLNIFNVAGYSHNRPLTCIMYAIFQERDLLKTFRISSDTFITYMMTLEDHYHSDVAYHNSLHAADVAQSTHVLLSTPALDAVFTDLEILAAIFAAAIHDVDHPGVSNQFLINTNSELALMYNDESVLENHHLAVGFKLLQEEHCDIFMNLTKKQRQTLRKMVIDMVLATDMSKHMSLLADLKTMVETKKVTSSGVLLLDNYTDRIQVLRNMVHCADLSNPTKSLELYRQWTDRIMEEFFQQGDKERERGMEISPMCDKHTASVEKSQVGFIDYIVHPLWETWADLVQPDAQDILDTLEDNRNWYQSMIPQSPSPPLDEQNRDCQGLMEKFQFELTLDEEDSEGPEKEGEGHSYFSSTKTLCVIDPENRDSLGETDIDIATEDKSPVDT
Sequence of Pyruvate kinase (Leishmania mexicana) (Q27686 2-499 E452W): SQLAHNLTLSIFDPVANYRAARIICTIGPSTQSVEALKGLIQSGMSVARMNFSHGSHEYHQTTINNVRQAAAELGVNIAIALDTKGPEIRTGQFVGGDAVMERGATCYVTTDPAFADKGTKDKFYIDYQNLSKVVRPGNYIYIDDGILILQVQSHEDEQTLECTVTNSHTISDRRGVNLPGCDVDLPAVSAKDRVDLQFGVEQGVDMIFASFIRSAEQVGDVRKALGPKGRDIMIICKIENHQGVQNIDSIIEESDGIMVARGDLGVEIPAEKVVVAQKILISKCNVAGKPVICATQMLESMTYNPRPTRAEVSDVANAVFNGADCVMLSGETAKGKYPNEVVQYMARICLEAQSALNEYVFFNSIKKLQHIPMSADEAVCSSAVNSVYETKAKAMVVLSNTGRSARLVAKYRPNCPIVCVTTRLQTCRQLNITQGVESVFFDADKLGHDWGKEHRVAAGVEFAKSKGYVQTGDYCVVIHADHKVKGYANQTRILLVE
Sequence of Pyruvate kinase PKM (Homo sapiens) (P14618 whole entry, looked up): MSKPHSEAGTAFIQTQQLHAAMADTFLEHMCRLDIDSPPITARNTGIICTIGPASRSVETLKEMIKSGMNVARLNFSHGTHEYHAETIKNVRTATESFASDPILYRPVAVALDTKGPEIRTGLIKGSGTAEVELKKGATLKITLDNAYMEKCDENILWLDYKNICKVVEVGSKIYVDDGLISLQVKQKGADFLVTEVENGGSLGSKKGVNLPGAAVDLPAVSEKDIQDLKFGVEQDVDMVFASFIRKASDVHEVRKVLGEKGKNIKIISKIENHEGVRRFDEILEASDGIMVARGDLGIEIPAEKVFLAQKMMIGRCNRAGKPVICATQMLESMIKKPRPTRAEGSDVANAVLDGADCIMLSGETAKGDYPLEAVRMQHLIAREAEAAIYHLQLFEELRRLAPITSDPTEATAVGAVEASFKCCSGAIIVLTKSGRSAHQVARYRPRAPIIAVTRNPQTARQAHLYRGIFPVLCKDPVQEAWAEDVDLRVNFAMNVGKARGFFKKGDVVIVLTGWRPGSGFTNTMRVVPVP
Sequence of Muscarinic acetylcholine receptor M1 (Rattus norvegicus) (P08482 whole entry, looked up): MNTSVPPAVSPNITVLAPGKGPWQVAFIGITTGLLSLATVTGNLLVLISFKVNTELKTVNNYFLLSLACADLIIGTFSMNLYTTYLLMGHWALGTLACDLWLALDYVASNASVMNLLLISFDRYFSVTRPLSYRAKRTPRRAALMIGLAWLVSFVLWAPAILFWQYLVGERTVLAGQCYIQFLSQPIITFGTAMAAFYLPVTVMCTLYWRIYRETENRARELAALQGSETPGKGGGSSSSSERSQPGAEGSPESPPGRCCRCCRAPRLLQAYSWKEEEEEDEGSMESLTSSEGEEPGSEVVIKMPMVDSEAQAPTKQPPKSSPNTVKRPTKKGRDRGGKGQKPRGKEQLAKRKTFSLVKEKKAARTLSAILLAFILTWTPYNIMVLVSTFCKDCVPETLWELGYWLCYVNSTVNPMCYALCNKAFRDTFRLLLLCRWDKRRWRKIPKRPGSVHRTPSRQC
Sequence of Tumor susceptibility gene 101 protein (Homo sapiens) (Q99816 whole entry, looked up, the tested form may be a part): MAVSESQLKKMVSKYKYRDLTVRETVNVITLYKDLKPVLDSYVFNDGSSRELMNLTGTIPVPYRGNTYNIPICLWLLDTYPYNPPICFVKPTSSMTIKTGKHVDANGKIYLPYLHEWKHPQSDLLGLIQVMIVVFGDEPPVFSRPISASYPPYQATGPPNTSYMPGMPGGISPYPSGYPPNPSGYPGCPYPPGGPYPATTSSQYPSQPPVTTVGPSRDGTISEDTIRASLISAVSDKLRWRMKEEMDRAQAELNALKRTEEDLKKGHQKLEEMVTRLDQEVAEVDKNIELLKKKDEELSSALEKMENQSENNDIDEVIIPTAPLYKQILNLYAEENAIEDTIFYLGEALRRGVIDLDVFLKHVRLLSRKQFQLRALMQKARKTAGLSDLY
Sequence of Cytochrome P450 3A4 (Homo sapiens) (P08684 whole entry, looked up): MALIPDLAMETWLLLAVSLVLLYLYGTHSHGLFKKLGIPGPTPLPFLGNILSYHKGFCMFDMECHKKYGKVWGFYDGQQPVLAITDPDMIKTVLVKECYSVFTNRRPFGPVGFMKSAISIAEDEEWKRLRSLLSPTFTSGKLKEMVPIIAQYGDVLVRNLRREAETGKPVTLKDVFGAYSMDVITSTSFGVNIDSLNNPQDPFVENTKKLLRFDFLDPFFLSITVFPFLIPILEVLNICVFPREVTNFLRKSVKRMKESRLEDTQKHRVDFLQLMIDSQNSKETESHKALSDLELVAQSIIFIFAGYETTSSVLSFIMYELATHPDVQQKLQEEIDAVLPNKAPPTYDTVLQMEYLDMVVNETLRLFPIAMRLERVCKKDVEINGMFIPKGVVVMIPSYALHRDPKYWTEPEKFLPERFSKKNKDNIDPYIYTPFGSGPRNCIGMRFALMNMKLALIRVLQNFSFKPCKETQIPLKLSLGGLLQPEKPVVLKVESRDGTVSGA

Turning to `CCN1CC=C2C(C#N)=C(N)C(C#N)(C#N)[C@H](c3cccc(OC)c3OC)[C@H]2C1`, the activity change, negative = inhibition in [1] was 9.63%. Moreover, the Potency in assay [2] was greater than 20.6 µM; in assay [3] it was 29.1 µM (active).

For `CCSc1nnc(NC(=O)C(CC)(C(F)(F)F)C(F)(F)F)s1`, in assay [1], the activity change, negative = inhibition was -19%. Moreover, in [2], the Potency is greater than 20.6 µM.

For the compound `COC(=O)c1cc(=O)n2c(-c3ccc(OC)cc3)csc2n1`, in assay [1], the activity change, negative = inhibition was -2.63%. Besides, the Potency in [2] was greater than 20.6 µM.

For `CCOC(=O)NC(Nc1sc2c(c1C(=O)OC)CCN(C)C2)(C(F)(F)F)C(F)(F)F`, the activity change, negative = inhibition in assay [1] is 12.1%. The Potency in assay [2] is greater than 20.6 µM. Moreover, in [4], the activation is 6.5%.

`CCOC(=O)C1=C(CSc2nc3c(cc2C#N)CN(C)CC3)OC(N)=C(C#N)C1c1ccccc1` (centres undefined): in [1], the activity change, negative = inhibition was -2.2%. Also, in assay [2], the Potency is greater than 20.6 µM.

In the case of `CNC(=O)[C@@H]1O[C@@H](n2cnc3c(NCc4cccc(I)c4)ncnc32)[C@H](O)[C@@H]1O`, the Potency result in assay [5], in assay [9], in assay [10], in [11], in assay [12] and in assay [13] was “inactive” in each case. Also, the activity change, negative = inhibition in assay [6] was 9.56% [at 38 µM]. Also, in assay [7], the activity, negative = inhibition is -11.2% [at 38 µM]. For the same compound, the Potency in [2] and in assay [8] was greater than 46 µM throughout. In addition, the compound was classed as inactive in [14] and in [15].

`CN(C)c1ccc(-c2nn3c(-c4ccc(Cl)cc4)nnc3s2)cc1`: the activity change, negative = inhibition in assay [1] was 21.4%. For the same compound, the figures for the Potency in assay [2] and in assay [4] were greater than 20.6 µM and 10 µM (active), respectively.

For the compound `COC(=O)[C@@]1(Cc2ccc(OC)cc2)[C@H]2c3cc(C(=O)N4CCCC4)n(Cc4c(CO)[nH]cc(C)c4=O)c3C[C@H]2CN1C(=O)c1ccccc1`, in assay [5], the Potency was 25.1 µM (active).

Take `OC[C@@H]1O[C@@H](n2cnc3cncnc32)[C@@H](O)[C@H]1O`: the Potency result in assay [5], in assay [16], in [9], in assay [11], in assay [19] and in [12] was “inactive” in each case. Further, the activity change, negative = inhibition in [6] was -10.9% [at 38 µM]. Further, the activity, negative = inhibition in [7] is -14.6% [at 38 µM]. Besides, the Potency was greater than 46 µM in [2], greater than 46 µM in assay [8], 5.01 µM (active) in [17] and 12.6 µM (active) in [18]. Also, the activation in assay [4] was 4.26%. In addition, the result in assay [20], in [14] and in assay [15] was inactive.
